Inconclusive results are not listed. Activity calls are given as the source filed them. Unless noted, calls come from the whole dose curve.
Experiments:
[1] = Nuclear factor erythroid 2-related factor 2/antioxidant responsive element (Nrf2/ARE) small molecule agonists: qHTS cell viability counter screen in human keratinocytes (AID 1919968; active = well fitted curve in the direction sought with a large enough effect in the repeat runs; an effect the other way counts as inactive or inconclusive; note: nearly all actives have a fitted effect of over 55% in size; note: potency is the fitted concentration of half-maximal effect)
In short: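 Cytotoxicity was multiplexed with the Nrf2/ARE luciferase assay in the same wells. Stably transfected HaCaT keratinocytes were treated with test compounds for 23 h at 37 C. Cell viability was then measured by CellTiter-Fluor fluorescence.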

[2] = molecular target: Gonadotropin-releasing hormone receptor (Homo sapiens) (UniProt P30968); assay: Human gonadotropin-releasing hormone receptor (GnRHR) small molecule agonists, calcium flux assay in GnRHR-HEK293 cells (AID 1920063); note: nearly all actives have a fitted effect of over 35% in size
In short: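 Agonist activity was measured as intracellular calcium flux in HEK293 cells engineered to stably express human GnRHR. After dye loading for 1 hour at 37 C, compounds in DMSO were added and fluorescence was followed for 3 minutes.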

[3] = molecular target: KiSS-1 receptor (Homo sapiens) (UniProt Q969F8); assay: Human kisspeptin (KISS1R) small molecule agonists, calcium flux assay in KISS1R-HEK293 cells (AID 1920064; active = well fitted curve in the direction sought with a large enough effect in the repeat runs; an effect the other way counts as inactive or inconclusive)
In short: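 Agonist activity is monitored as intracellular calcium rise in engineered HEK293 cells carrying human KISS1R. Cells are dye-loaded for 1 h at 37 C before compound addition, and fluorescence is recorded for 3 min.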

[4] = G protein-coupled receptor (GPCR) small molecule agonists, calcium flux assay: HEK293 wild type cell line counter screen (AID 1920065)
In short: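 Seed cells, incubate 18 h (37 C, 5% CO2); add calcium dye, 1 h at 37 C; pin-transfer compounds, ATP control or DMSO; read fluorescence 480/540 nm each second for 3 min.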

[5] = p53 small molecule agonists, cell-based qHTS assay with human liver microsomes (AID 1963577);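 note: p53 response element beta-lactamase reporter cells with liver microsomes plus NADPH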
In short: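 Reporter activation was measured by LiveBLAzer fluorescence intensity in p53RE-bla cells, which had been exposed to compounds for 16 h at 37 C alongside 0.5 mg/mL human liver microsomes and 0.5 mg/mL NADPH (final concentrations).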

[6] = p53 small molecule agonists, cell-based qHTS assay with rat liver microsomes (AID 1963578)
In short: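 Compound in DMSO added to p53RE-bla cells 5 h post-plating; rat microsomes/NADPH 0.5 mg/mL final; 16 h, 37 C; LiveBLAzer 2 h RT.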

[7] = p53 small molecule agonists, cell-based qHTS assay with human liver microsomes: qHTS cell viability counter screen (AID 1963579); note: nearly all actives have a fitted effect of over 45% in size; note: potency is the fitted concentration of half-maximal effect
In short: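 HLM-supplemented (0.5 mg/mL final) and NADPH-supplemented (0.5 mg/mL final) p53RE-bla cultures, 4,000 cells per well, were dosed with compounds in DMSO for 16 h at 37 C; luminescent ATP detection (CellTiter-Glo, 30 min, room temperature) quantified surviving cells.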

[8] = p53 small molecule agonists, cell-based qHTS assay with rat liver microsomes: qHTS cell viability counter screen (AID 1963580); note: nearly all actives have a fitted effect of over 45% in size; note: potency is the fitted concentration of half-maximal effect
In short: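 Counter screen for cytotoxicity under metabolic activation: rat liver microsomes and NADPH, 0.5 mg/mL final each, added with compounds to p53RE-bla HCT-116 cells; 16 h at 37 C, then ATP luminescence read.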

[9] = p53 small molecule agonists, cell-based qHTS assay: qHTS cell viability counter screen (AID 1963581); note: nearly all actives have a fitted effect of over 45% in size; note: potency is the fitted concentration of half-maximal effect
In short: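 Viability was counter-screened in parallel with the p53 agonist reporter by measuring intracellular ATP luminescence in the same HCT-116 p53RE-bla wells after 16 h compound treatment at 37 C.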

[10] = molecular target: Muscarinic acetylcholine receptor M1 (Homo sapiens) (UniProt P11229); assay: Cholinergic receptor muscarinic 1 (CHRM1) small molecule agonists, cell-based qHTS assay (AID 1963589); note: nearly all actives have a fitted effect of over 35% in size
In short: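 Cells were plated and incubated 18 h at 37 C/5% CO2, loaded with calcium dye for 1 h at 37 C, then treated with compounds in DMSO. Fluorescence was recorded kinetically at 1 sec intervals.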

[11] = molecular target: D(2) dopamine receptor (Homo sapiens) (UniProt P14416); assay: Dopamine D2 receptor (DRD2) small molecule agonists, cell-based qHTS assay (AID 1963594); note: nearly all actives have a fitted effect of over 35% in size; note: potency is the fitted concentration of half-maximal effect
In short: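 HEK293 cells stably expressing DRD2 were cultured 24 h at 37 C, then given Ro20-1724 (0.1 mM final) and compounds for 10 min at room temperature. NKH477 (200nM) was then added for 30 min. cAMP was read by HTRF.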

[12] = p53 small molecule agonists, cell-based qHTS assay (AID 1963582; active = well fitted activation curve with a large enough effect in the signal ratio in the repeat runs, not every such curve was filed as active; the % refers to the signal ratio)
In short: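 Cells carrying a p53-responsive bla reporter are treated with test compounds for 16 h at 37 C; beta-lactamase activity is then detected with LiveBLAzer B/G FRET substrate after 2 h at room temperature.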

[13] = molecular target: 5-hydroxytryptamine receptor 2A (Homo sapiens) (UniProt P28223); assay: 5-hydroxytryptamine receptor 2A (HTR2A) small molecule antagonists, cell-based qHTS assay (AID 1963586); note: nearly all actives have a fitted effect of over 45% in size
In short: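 CHO cells stably expressing human HTR2A were plated for 18 h at 37 C, then loaded with calcium dye for 1 h. Compounds were preincubated 5 min at room temperature before DOI (4 nM solution) was added. Kinetic fluorescence was read for 3 min.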

[14] = molecular target: 5-hydroxytryptamine receptor 2A (Homo sapiens) (UniProt P28223); assay: 5-hydroxytryptamine receptor 2A (HTR2A) small molecule agonists, cell-based qHTS assay (AID 1963587); note: nearly all actives have a fitted effect of over 30% in size; note: potency is the fitted concentration of half-maximal effect
In short: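 HTR2A-CHO cells, plated 18 h at 37 C/5% CO2, dye-loaded 1 h at 37 C; compounds in DMSO added by pin tool (agonist mode). Intracellular calcium flux read as kinetic fluorescence on FDSS over 2 min at 1 s intervals.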

[15] = molecular target: Muscarinic acetylcholine receptor M1 (Homo sapiens) (UniProt P11229); assay: Cholinergic receptor muscarinic 1 (CHRM1) small molecule antagonists, cell-based qHTS assay (AID 1963588); note: nearly all actives have a fitted effect of over 40% in size
In short: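 Compounds were tested at 15 concentrations in three independent runs. Dye-loaded CHRM1-CHO cells were exposed 5 min at room temperature before stimulation by acetylcholine added at 50nM. Intracellular calcium was read kinetically on FDSS for 3 min.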

[16] = cAMP Responsive Elements (CRE) small molecule agonists, cell-based qHTS assay (AID 1963590)
In short: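 Cells carrying a CRE-driven beta-lactamase reporter (HEK 293T) are seeded, incubated overnight (18 h), and treated with test compounds for 3 h at 37 C; reporter activity is then detected with a FRET substrate after 2 h at room temperature.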

[17] = cAMP Responsive Elements (CRE) small molecule antagonists, cell-based qHTS assay (AID 1963591; active = well fitted inhibition curve with a large enough effect in the signal ratio in the repeat runs, not every such curve was filed as active; the % refers to the signal ratio; note: potency is the fitted concentration of half-maximal effect)
In short: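 Cells (CRE-bla HEK 293T, DMEM with 10% dialyzed FBS and 25 mM HEPES) are seeded and incubated 18 h. Compounds are added with NKH477 agonist at 0.25 uM final for 3 h, then FRET substrate for 2 h.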

[18] = molecular target: Beta-2 adrenergic receptor (Homo sapiens) (UniProt P07550); assay: Adrenergic beta2 receptor (ADRB2) small molecule antagonists, cell-based qHTS assay (AID 1963592); note: nearly all actives have a fitted effect of over 50% in size; note: potency is the fitted concentration of half-maximal effect; for activity change, negative = inhibition: series mostly up to about 92 µM
In short: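 Assay format: CHO-ADRB2 cells, 18-20hr seeding at 37C/5% CO2, then compound plus 1nM isoproterenol agonist mix for 0.5hr RT. Homogeneous time-resolved fluorescence cAMP detection after 1hr, expressed as 665/615 nm ratio.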

[19] = molecular target: D(2) dopamine receptor (Homo sapiens) (UniProt P14416); assay: Dopamine D2 receptor (DRD2) small molecule antagonists, cell-based qHTS assay (AID 1963595; active = well fitted inhibition curve with a large enough effect in the signal ratio in the repeat runs, with a control signal flat; the % refers to the signal ratio)
In short: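 DRD2-HEK293; 0.1 mM Ro20-1724; cpd 10 min RT; NKH477 200 nM + quinpirole 12 nM, 30 min RT; HTRF cAMP (cAMP-d2/anti-cAMP cryptate), 665/620 nm ratio after 1 h.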

[20] = molecular target: Beta-2 adrenergic receptor (Homo sapiens) (UniProt P07550); assay: Adrenergic beta2 receptor (ADRB2) small molecule agonists, cell-based qHTS assay (AID 1963593);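 note: CHO cells stably overexpressing human ADRB2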
In short: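 CHO cells stably over-expressing ADRB2 were plated overnight at 37C, then dosed with compounds plus a stimulation mix containing 100uM IBMX and 25uM Ro-20-1724 for 0.5hr at room temperature. cAMP was measured by HTRF competition, 1hr.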
% is set by controls: 0 for no effect and ±100 for the full control effect.

Chain of Gonadotropin-releasing hormone receptor (Homo sapiens) (P30968 whole entry, looked up): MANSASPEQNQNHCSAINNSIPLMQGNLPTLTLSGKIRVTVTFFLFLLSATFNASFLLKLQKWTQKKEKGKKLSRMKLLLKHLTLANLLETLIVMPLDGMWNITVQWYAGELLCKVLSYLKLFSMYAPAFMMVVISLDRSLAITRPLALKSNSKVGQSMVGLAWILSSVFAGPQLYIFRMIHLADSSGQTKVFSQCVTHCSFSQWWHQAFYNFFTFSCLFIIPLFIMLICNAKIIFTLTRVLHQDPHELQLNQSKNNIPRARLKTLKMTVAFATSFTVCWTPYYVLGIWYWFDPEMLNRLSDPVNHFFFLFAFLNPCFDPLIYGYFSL
Chain of KiSS-1 receptor (Homo sapiens) (Q969F8 whole entry, looked up): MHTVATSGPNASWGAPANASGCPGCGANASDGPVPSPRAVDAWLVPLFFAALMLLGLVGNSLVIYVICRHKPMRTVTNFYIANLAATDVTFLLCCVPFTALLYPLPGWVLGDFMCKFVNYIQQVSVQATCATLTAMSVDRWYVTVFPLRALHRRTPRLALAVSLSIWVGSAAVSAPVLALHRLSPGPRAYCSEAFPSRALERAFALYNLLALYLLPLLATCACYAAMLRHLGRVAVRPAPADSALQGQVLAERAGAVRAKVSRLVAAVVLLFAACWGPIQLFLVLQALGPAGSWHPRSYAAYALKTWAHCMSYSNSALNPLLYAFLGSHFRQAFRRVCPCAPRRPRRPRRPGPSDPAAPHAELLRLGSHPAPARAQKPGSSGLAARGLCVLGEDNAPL
Chain of Muscarinic acetylcholine receptor M1 (Homo sapiens) (P11229 whole entry, looked up): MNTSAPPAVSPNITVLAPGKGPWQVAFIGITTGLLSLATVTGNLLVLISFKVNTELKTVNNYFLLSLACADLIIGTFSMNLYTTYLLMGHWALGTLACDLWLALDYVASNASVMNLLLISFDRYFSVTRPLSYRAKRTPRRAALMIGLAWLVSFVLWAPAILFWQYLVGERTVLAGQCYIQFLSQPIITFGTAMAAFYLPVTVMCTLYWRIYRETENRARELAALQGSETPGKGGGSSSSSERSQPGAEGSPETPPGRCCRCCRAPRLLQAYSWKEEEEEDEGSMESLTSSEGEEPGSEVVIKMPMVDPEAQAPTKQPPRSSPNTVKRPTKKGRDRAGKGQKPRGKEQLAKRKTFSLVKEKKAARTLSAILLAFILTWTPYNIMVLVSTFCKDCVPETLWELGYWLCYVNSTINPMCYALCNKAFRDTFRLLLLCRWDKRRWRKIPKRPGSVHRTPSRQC
Chain of 5-hydroxytryptamine receptor 2A (Homo sapiens) (P28223 whole entry, looked up): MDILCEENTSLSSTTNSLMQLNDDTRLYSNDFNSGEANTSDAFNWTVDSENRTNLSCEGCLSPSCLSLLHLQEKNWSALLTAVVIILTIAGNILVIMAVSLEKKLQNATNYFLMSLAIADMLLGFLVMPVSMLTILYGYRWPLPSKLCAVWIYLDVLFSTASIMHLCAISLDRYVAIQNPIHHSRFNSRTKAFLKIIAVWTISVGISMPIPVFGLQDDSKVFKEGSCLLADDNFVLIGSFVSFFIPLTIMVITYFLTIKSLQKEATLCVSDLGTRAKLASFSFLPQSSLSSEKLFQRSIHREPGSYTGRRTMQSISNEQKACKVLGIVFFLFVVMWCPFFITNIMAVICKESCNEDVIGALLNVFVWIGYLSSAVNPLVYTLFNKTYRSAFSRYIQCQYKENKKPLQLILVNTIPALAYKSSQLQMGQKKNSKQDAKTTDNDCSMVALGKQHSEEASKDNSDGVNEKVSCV
Chain of Beta-2 adrenergic receptor (Homo sapiens) (P07550 whole entry, looked up): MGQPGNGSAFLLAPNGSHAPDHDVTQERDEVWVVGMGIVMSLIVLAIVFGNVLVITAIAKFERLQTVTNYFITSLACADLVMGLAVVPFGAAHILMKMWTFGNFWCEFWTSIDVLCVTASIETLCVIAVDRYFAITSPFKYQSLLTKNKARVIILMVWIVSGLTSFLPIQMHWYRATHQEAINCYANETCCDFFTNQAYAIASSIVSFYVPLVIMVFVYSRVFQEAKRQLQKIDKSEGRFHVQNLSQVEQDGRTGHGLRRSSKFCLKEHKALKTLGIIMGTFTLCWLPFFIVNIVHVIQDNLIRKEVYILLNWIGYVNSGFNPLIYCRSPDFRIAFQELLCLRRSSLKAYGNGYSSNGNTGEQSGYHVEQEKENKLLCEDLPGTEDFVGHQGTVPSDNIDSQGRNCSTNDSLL
Chain of D(2) dopamine receptor (Homo sapiens) (P14416 whole entry, looked up): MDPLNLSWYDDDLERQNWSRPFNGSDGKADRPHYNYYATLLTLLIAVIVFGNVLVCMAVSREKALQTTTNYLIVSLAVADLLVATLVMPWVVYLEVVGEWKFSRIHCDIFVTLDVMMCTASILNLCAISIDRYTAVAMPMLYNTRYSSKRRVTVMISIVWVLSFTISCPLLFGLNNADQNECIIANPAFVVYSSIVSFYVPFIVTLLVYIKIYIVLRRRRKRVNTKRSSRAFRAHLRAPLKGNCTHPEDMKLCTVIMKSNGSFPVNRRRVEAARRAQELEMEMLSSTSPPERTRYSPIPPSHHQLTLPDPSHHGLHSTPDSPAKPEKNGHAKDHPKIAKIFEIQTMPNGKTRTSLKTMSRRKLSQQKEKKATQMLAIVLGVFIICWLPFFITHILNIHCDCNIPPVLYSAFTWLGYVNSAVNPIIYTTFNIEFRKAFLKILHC

CCc1cc(SCc2sc(-c3ccc(C(F)(F)F)cc3)nc2CN2CCN(c3ccc(OC)cc3)CC2)ccc1OCC(=O)O
active: Potency [1] 54.5 µM | Potency [7] 36.3 µM | Potency [8] 32.4 µM | Potency [9] 12.9 µM
inactive: Potency [2] | Potency [3] | Potency [4] | Potency [5] | Potency [6] | Potency [10] | Potency [11]

O=C(Oc1cccc2cccnc12)c1ccccc1
active: Potency [1] 2.98 µM | Potency [17] 23.7 µM
inactive: Potency [2] | Potency [3] | Potency [4] | Potency [5] | Potency [6] | Potency [7] | Potency [8] | Potency [12] | Potency [13] | Potency [14] | Potency [15] | Potency [10] | Potency [16] | Potency [18] | Potency [11] | Potency [19]

C=C(C)[C@@H]1CC=C(C)CC1
inactive: Potency [1] | Potency [2] | Potency [3] | Potency [4] | Potency [5] | Potency [6] | Potency [7] | Potency [9] | Potency [12] | Potency [13] | Potency [14] | Potency [15] | Potency [10] | Potency [16] | Potency [17] | Potency [18] | Potency [20] | Potency [11] | Potency [19]

Cn1c(N)nc2nc[nH]c2c1=O
inactive: Potency [1] | Potency [2] | Potency [3] | Potency [4] | Potency [5] | Potency [6] | Potency [7] | Potency [8] | Potency [13] | Potency [14] | Potency [15] | Potency [10] | Potency [17]

CC(=O)Nc1ccc(/C=N/NC(N)=S)cc1
inactive: Potency [1] | Potency [2] | Potency [3] | Potency [4] | Potency [5] | Potency [6] | Potency [7] | Potency [9] | Potency [12] | Potency [13] | Potency [14] | Potency [15] | Potency [10] | Potency [17] | Potency [11] | Potency [19]

CCCCN1C(=O)[C@@H]([C@H](O)C2CCCCC2)NC(=O)C12CCN(Cc1ccc(Oc3ccc(C(=O)O)cc3)cc1)CC2
inactive: Potency [1] | Potency [2] | Potency [3] | Potency [4] | Potency [5] | Potency [6] | Potency [7] | Potency [8] | Potency [18] | Potency [19]
active: Potency [14] 24.5 µM

CCN(CC)CC
inactive: Potency [1] | Potency [2] | Potency [3] | Potency [4] | Potency [5] | Potency [6] | Potency [7] | Potency [8] | Potency [9] | Potency [14] | Potency [15] | Potency [10] | Potency [17] | Potency [18] | Potency [11] | Potency [19]

CCN1/C(=C/C=C/c2sc3ccccc3[n+]2CC)Sc2ccccc21
inactive: activity change [2] -1.77% [at 11.8 µM, stronger effect = higher value] | activation [3] -1.63% [at 15.8 µM] | activation [4] -0.0412% [at 11.8 µM] | activation [5] 15.3% [at 13.5 µM] | activation [6] 2.93% [at 13.6 µM] | activity change, negative = cytotoxicity [7] 8.44% [at 13.5 µM] | activity change, negative = cytotoxicity [8] 1.97% [at 13.5 µM] | activity, negative = inhibition [13] -18.6% [at 12.7 µM] | activity, negative = inhibition [15] -35.2% [at 12.6 µM] | activation [10] -0.119% [at 15.8 µM] | activity change, negative = inhibition [19] -0.0645% [at 18.9 µM]
active: Potency [1] 3.26 µM | Potency [17] 11.6 µM | Potency [18] 5.8 µM | Potency [11] 14.6 µM
